Measurements from the supplement of paper PMC7695840.
Structures can show the parent of a compound that is named as a salt.

Assays:
[1] = system: Staphylococcus aureus MW2 delta-mecA (mecA-); test: normalized GFP fluorescence (growth of mecA- strain) (fraction of control range); higher = more growth of mecA- strain; conditions: compound concentration: 150 uM; cefoxitin: subinhibitory; fluorescent label: GFP
How it was run: (§1)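 Single-replicate 1536-well plates carried 150 μM compound (1.5% DMSO), onto which 5 µL/well of a 1:1 mix of pre-induced S. aureus MW2 cells was dispensed: gene-carrying cells tagged with DsRed and deletion cells tagged with GFP, in LB with a subinhibitory antibiotic dose set daily. Incubation ran 20 h at 37 °C, 90% humidity, unshaken, followed by DsRed (540/590) and GFP (485/520) reads. Per-plate scaling of each channel used single-strain control medians, and plates with high untreated ratios and rows with DsRed/GFP >10 were excluded.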

[2] = system: Staphylococcus aureus MW2 (mecA+); test: normalized DsRed fluorescence (growth of mecA+ strain) (fraction of control range); higher = more growth of mecA+ strain; conditions: compound concentration: 150 uM; cefoxitin: subinhibitory; fluorescent label: DsRed
How it was run: as §1

Structure (SMILES)	normalized GFP fluorescence [1]	normalized DsRed fluorescence [2]
C/C=C/c1ccc(OC)cc1	0.443	0.71
Cc1cc(=O)[nH]c(=S)[nH]1	0.707	0.716
O=C1c2c(O)ccc(O)c2C(=O)c2c(NCCNCCO)ccc(NCCNCCO)c21	0.184	1.12
O=S(=O)(O)NC1CCCCC1	0.457	0.493
Cc1oncc1C(=O)Nc1ccc(C(F)(F)F)cc1	0.0504	1.25
CN(C)CC/C=C1/c2ccccc2Sc2ccc(Cl)cc21	0.0199	1.12
Cc1ccc(C)c(OCCCC(C)(C)C(=O)O)c1	0.121	1.54
NCC(=O)CCC(=O)O	0.315	1.12
C=C1CC[C@H](O)C/C1=C/C=C1\CCC[C@]2(C)[C@@H]([C@H](C)/C=C/[C@H](C)C(C)C)CC[C@@H]12	0.177	0.448
COc1ccc2c(c1)C(=O)N(CCc1ccc(S(=O)(=O)NC(=O)NC3CCCCC3)cc1)C(=O)C2(C)C [Gliquidone]	0.017	0.134
CCCCN1CCCCC1C(=O)Nc1c(C)cccc1C (stereo unspecified)	0.62	0.887
O=P(O)(O)C(O)(Cn1ccnc1)P(=O)(O)O [Zoledronic Acid (Zoledronate)]	0.313	0.685
CN(C)CCCN1c2ccccc2Sc2ccc(C(F)(F)F)cc21	-0.00501	1.49
CC(=O)[C@H]1CC[C@H]2[C@@H]3C=CC4=CC(=O)CC[C@@]4(C)[C@@H]3CC[C@]12C	0.56	0.456
CCCNCC(O)COc1ccccc1C(=O)CCc1ccccc1 (stereo unspecified)	0.19	1.05
Cc1ncc([N+](=O)[O-])n1CCO	0.562	0.581
CN(CCOc1ccc(NS(C)(=O)=O)cc1)CCc1ccc(NS(C)(=O)=O)cc1 [Dofetilide (Tikosyn)]	0.244	1.28
Cc1nc2n(c(=O)c1CCN1CCC(c3noc4cc(F)ccc34)CC1)CCCC2	0.481	0.492
CN(C)C(=O)COC(=O)Cc1ccc(OC(=O)c2ccc(NC(=N)N)cc2)cc1 [Camostat Mesilate (FOY-305)]	0.0607	0.818
O=C(c1ccc(OCCN2CCCCC2)cc1)c1c(-c2ccc(O)cc2)sc2cc(O)ccc12	-0.00866	0.747
CC[C@@H](CO)NCCN[C@@H](CC)CO	0.377	0.991
NC[C@H]1O[C@H](O[C@H]2[C@H](O[C@@H]3O[C@H](CO)[C@@H](O)[C@H]3O)[C@@H](O)[C@H](N)C[C@@H]2N)[C@H](N)[C@@H](O)[C@@H]1O	0.457	0.685
O=C1CN(/N=C/c2ccc(-c3ccc([N+](=O)[O-])cc3)o2)C(=O)N1	0.519	0.706

Structure (SMILES)	normalized GFP fluorescence [1]	normalized DsRed fluorescence [2]
CC(C(=O)O)c1ccc(C(=O)c2cccs2)cc1 (stereo unspecified)	0.344	0.423
O=C1CCc2ccc(OCCCCN3CCN(c4cccc(Cl)c4Cl)CC3)cc2N1	0.0969	0.824
CNC(C)C1CCC(N)C(OC2C(N)CC(N)C(OC3OCC(C)(O)C(NC)C3O)C2O)O1 (stereo unspecified)	0.397	0.522
O=C1CN2Cc3c(ccc(Cl)c3Cl)N=C2N1	0.237	0.896
O=NN(CCCl)C(=O)NC1CCCCC1	0.569	0.767
CN(C)c1nc(N(C)C)nc(N(C)C)n1	0.159	0.887
CC(C)[C@H](N)C(=O)OCC(CO)OCn1cnc2c(=O)nc(N)[nH]c21 (stereo partly specified)	0.546	0.722
CC(=O)Oc1ccccc1C(=O)O [Aspirin (Acetylsalicylic acid)]	0.393	0.803
CC(=O)c1ccc(S(=O)(=O)NC(=O)NC2CCCCC2)cc1	0.35	0.729
Cc1ccc(O)c([C@H](CCN(C(C)C)C(C)C)c2ccccc2)c1 [Tolterodine tartrate (Detrol LA)]	0.08	0.489
CC(C)c1ccc2oc3nc(N)c(C(=O)O)cc3c(=O)c2c1	0.212	0.319
CC(=O)Oc1ccc(C(c2ccc(OC(C)=O)cc2)c2ccccn2)cc1	0.399	0.669
CC(=O)N(CC(O)CO)c1c(I)c(C(=O)NCC(O)CO)c(I)c(C(=O)NCC(O)CO)c1I (stereo unspecified)	0.415	0.849
COc1ccc(CC(C)NCC(O)c2ccc(O)c(NC=O)c2)cc1 (stereo unspecified) [Formoterol hemifumarate]	0.777	0.699
CCN[C@@H]1C[C@H](N)[C@@H](O[C@H]2OC(CN)=CC[C@H]2N)[C@H](O)[C@H]1O[C@H]1OC[C@](C)(O)[C@H](NC)[C@H]1O	0.695	0.952
CN(C)CCOC(c1ccccc1)c1ccccc1	0.272	0.789
CC(C)[N+](C)(CCOC(=O)C1c2ccccc2Oc2ccccc21)C(C)C	0.295	0.691
NC(=O)N1c2ccccc2CC(=O)c2ccccc21	0.596	0.408
CC1=Nc2ccc(Cl)cc2S(=O)(=O)N1	0.259	0.639
Cn1c(=O)c2[nH]cnc2n(C)c1=O [Aminophylline (Truphylline)]	0.38	1.18
CN1CCC(=C2c3ccccc3C=Cc3ccccc32)CC1	0.0037	1.31
CC(=O)OCC(=O)[C@@]1(O)CC[C@H]2[C@@H]3CCC4=CC(=O)CC[C@]4(C)[C@H]3[C@@H](O)C[C@@]21C	0.58	0.595
CC(C)Oc1ccc2c(=O)c(-c3ccccc3)coc2c1 [Ipriflavone]	0.362	0.57

Structure (SMILES)	normalized GFP fluorescence [1]	normalized DsRed fluorescence [2]
CC(C)NCC(O)COc1ccc(COCCOC(C)C)cc1 (stereo unspecified)	0.499	0.658
Cc1nccn1CC1CCc2c(c3ccccc3n2C)C1=O (stereo unspecified)	0.319	0.626
O=C(CCCN1CC=C(n2c(=O)[nH]c3ccccc32)CC1)c1ccc(F)cc1	0.664	0.702
Fc1ccc([C@@H]2CCNC[C@H]2COc2ccc3c(c2)OCO3)cc1	-0.0171	1.15
COc1ccccc1OCC(O)CN1CCN(CC(=O)Nc2c(C)cccc2C)CC1 (stereo unspecified)	0.863	0.62
O=c1oc2cc(O)ccc2s1 [Tioxolone]	0.428	0.731
Nc1nc2[nH]cnc2c(=S)[nH]1	0.329	1.33
O=C1C(O)=C([C@H]2CC[C@H](c3ccc(Cl)cc3)CC2)C(=O)c2ccccc21 [Atovaquone (Atavaquone)]	0.714	0.498
NCCc1c[nH]cn1	0.621	0.661
C=C[C@H]1CN2CC[C@H]1C[C@@H]2[C@@H](O)c1ccnc2ccc(OC)cc12	0.452	0.631
C[C@@H]1NC(=O)[C@@H](N)CNC(=O)[C@H](C2CCNC(=N)N2)NC(=O)/C(=C/NC(N)=O)NC(=O)[C@H](CNC(=O)CC(N)CCCN)NC1=O.N=C1NCCC([C@@H]2NC(=O)/C(=C/NC(N)=O)NC(=O)[C@H](CNC(=O)CC(N)CCCN)NC(=O)[C@H](CO)NC(=O)[C@@H](N)CNC2=O)N1 (stereo partly specified)	0.494	0.758
CN1C(C(=O)Nc2ccccn2)=C(O)c2ccccc2S1(=O)=O [Piroxicam (Feldene)]	0.0173	0.661
CC(=O)OCC[N+](C)(C)C	0.311	0.859
C[C@]12CC[C@@H]3c4ccc(O)cc4CC[C@H]3[C@@H]1CCC2=O [Estrone]	0.136	1.11
COc1ccc(-c2ccc3cc(C(=O)O)ccc3c2)cc1C12CC3CC(CC(C3)C1)C2	0.582	0.97
O=C(O)C1(C(=O)O)CCC1.[NH2-].[NH2-].[Pt+2]	0.26	0.886
Cc1cc(C#N)cc(C)c1Oc1nc(Nc2ccc(C#N)cc2)nc(N)c1Br [Etravirine (TMC125)]	0.423	0.589
CNCCc1ccccn1	0.393	0.969
CCC1(c2ccccc2)C(=O)NCNC1=O	0.33	0.811
CC1=C(C(=O)O)N2C(=O)[C@@H](NC(=O)[C@H](N)c3ccccc3)[C@H]2SC1	0.18	1.02
O=C(O)COCCN1CCN(C(c2ccccc2)c2ccc(Cl)cc2)CC1 (stereo unspecified)	0.0457	0.556
O=C(C1CCCCC1)N1CC(=O)N2CCc3ccccc3C2C1 (stereo unspecified)	0.421	0.542
